# Reference: PubChem BioAssay (Tox21)
# Several values for one entry are separate records, joined by “and”; a condition that tells them apart may be missing. Identical values can stand only once. Results filed as inconclusive are left out. A call without a number means that no potency is given here. Unmarked numbers belong to inactive results. Activity calls are given as the source filed them. Calls follow the shape of the dose curve; as a rule, active = well fitted cell-killing curve with a large enough effect in the repeat runs (not every such curve was filed as active); inconclusive = weak or mixed curves, or effect the other way; inactive = no such curve, though single readings can be large or run the other way.
# Test: qHTS assay to identify small molecule antagonists of the estrogen related receptor signaling pathway with the pleiotropic PPARgamma coactivator (PGC) from Tox21 10K library - cell viability counter screen (AID 1224840); also: nearly all actives have a fitted effect of over 40% in size
# Details: PGC/ERR reporter cells viability, CellTiter-Fluor, 17.5 h; series mostly up to 92.4 µM
# Description: National Center for Advancing Translational Sciences [NCATS]
# NIH Chemical Genomics Center [NCGC]
# U.S. Environmental Protection Agency [EPA]
# National Institutes of Environmental Health Sciences [NIEHS]
# National Toxicology Program [NTP]
# U.S. Food and Drug Administration [FDA]
# Estrogen related receptors (ERRs), the first orphan nuclear receptors discovered, play an important role in the control of cellular energy metabolism. ERRs are required for high-energy production in response to the environmental challenges. The pleiotropic PPARgamma coactivator (PGC) is a major partner of ERR and a key regulator in energy homeostasis. Together they have been implicated in the etiology of metabolic disorders such as Type 2 diabetes and metabolic syndrome. ERR-alpha was also identified as an adverse marker for breast cancer progression; ERR-alpha-positive tumors have a poor prognosis. To screen and to identify environmental compounds that perturb the ERR and PGC/ERR signaling pathways could provide valuable information for potential therapeutic or preventive measures in the treatment of metabolic disease. To differentiate true PGC/ERR antagonists or agonist from cytotoxic substances, the assay is multiplexed with cell viability assay.
# Tox21 Assay Protocol Summary:
# The PGC/ERR cells were dispensed at 2,000 cells/5 ul/well in 1536-well white plates using a Multidrop dispenser. After the assay plates were incubated at a 37 C/5% CO2 incubator for 6 hours, 23 nL of compounds dissolved in DMSO, positive and negative controls or DMSO only was transferred to the assay plate by a pin tool. The plates were incubated at 37 C for 17.5 hours. 1 ul/well of CellTiter-Fluor reagent was added into the assay plates using a Flying Reagent Dispenser. After 30-minute incubation at 37 C/5% CO2, the fluorescence intensity in the plates was measured using a ViewLux plate reader.
# Potency is read from the fitted curve at half-maximal effect.
Compound,Potency,"viability change, negative = cytotoxic"
CC1(C)[C@H](C(=O)O[C@H](C#N)c2cccc(Oc3ccccc3)c2)[C@@H]1C=C(Br)Br,inactive,–
O=P(OCC(Br)CBr)(OCC(Br)CBr)OCC(Br)CBr (stereo not given),inactive,–
O=[N+]([O-])/C=C/c1ccccc1,15.6 µM (active) and 24.3 µM (active),–
O=C(Cc1ccccc1)c1ccccc1,inactive,–
CC(C)(c1ccccc1)c1cc(-n2nc3ccccc3n2)c(O)c(C(C)(C)c2ccccc2)c1,inactive,–
CC(=O)OC(c1ccccc1)C(Cl)(Cl)Cl (stereo not given),inactive,–
C=C(C)C(=O)OCCCCOC(=O)C(=C)C,inactive,–
COc1cc(C[C@@H](C)N)c(OC)cc1Br,inactive,–
C[C@]12C=CC3=C4CCC(=O)C=C4CC[C@H]3[C@@H]1CC[C@@H]2O,inactive,–
CC(C)c1ccc(NC(=O)N(C)C)cc1,inactive,–
FC(Cl)(Cl)C(F)(Cl)Cl,inactive,–
C1CCNCC1,inactive,–
O=C(O)C(O)C(O)C(=O)O (stereo not given),inactive,–
CC(CC(C(N)=O)(c1ccccc1)c1ccccc1)N(C)C (stereo not given),inactive,–
NC(=O)CF,inactive,–
CC(Oc1cc(Cl)c(Cl)cc1Cl)C(=O)O (stereo not given),inactive,–
CCCN(CCC)C(=O)Cc1c(-c2ccc(Cl)cc2)nc2ccc(Cl)cn12,inactive,–
COC1CC(=C(c2cccs2)c2cccs2)C[N+](C)(C)C1 (stereo not given),inactive,–
COc1ccc(C(=O)c2c(C)n(CCN3CCOCC3)c3ccccc23)cc1,inactive,–
C=CCOC(=O)C(C)(C)OC(=O)c1cc(-n2c(=O)cc(C(F)(F)F)n(C)c2=O)ccc1Cl,inactive,–

Compound,Potency,"viability change, negative = cytotoxic"
CCCC(C)(COC(N)=O)COC(=O)NC(C)C (stereo not given),inactive,–
O=C=NC1CCCCC1,inactive,–
COc1ccc2c(c1OC)C(=O)O[C@H]2[C@@H]1c2cc3c(cc2CCN1C)OCO3,inactive,–
CN(C)C(=O)Nc1cccc(OC(=O)NC(C)(C)C)c1,inactive,–
CC(O)CN1CCN(CC(=O)[O-])CCN(CC(=O)[O-])CCN(CC(=O)[O-])CC1.[Gd+3] (stereo not given),inactive,–
NC(=S)c1c(Cl)cccc1Cl,inactive,–
Nc1c(Br)cc(Br)c2c1C(=O)c1ccccc1C2=O,–,-14.9% [at 19 µM]
ClCc1ccccc1Cl,inactive,–
CN(C)N,inactive,–
CC[N+]1(C)CCCC(OC(=O)C(O)(c2ccccc2)c2ccccc2)C1 (stereo not given),inactive,–
C[N+]1(CCC(C(N)=O)(c2ccccc2)c2ccccc2)CCCCC1,inactive,–
N#CC1(N=NC2(C#N)CCCCC2)CCCCC1,inactive,–
O=C1CC[C@@]2(O)[C@H]3Cc4ccc(O)c5c4[C@@]2(CCN3CC2CC2)[C@H]1O5,inactive,–
CCC1(CCC(C)C)C(=O)NC(=O)NC1=O,inactive,–
C=CCc1ccccc1O,inactive,–
CCOc1cccc(C2(N3CCN(c4ccccc4)CC3)CCC(C)CC2)c1 (stereo not given),inactive,–
CCc1ccccc1N,inactive,–
Cc1nc(N(C)C)nc(OC(=O)N(C)C)c1C,inactive,–
Clc1ccccc1,inactive,–
CC1(C)CC(=O)CC(C)(C)N1[O],inactive,–
